Screen size: about 140,000 compounds; about 2,100 (1.5%) were called active. This is one part of a sample in which actives are shown more often than they occur. Unmarked numbers belong to inactive results. Cut-off read from the data, not from the text of the source: active = protection mostly above about 24% (no sharp cut-off); inactive = mostly below about 26%.
assay: compounds protecting cells from measles virus cytopathic effect, primary screen, measles RdRp inhibitor project, single point, MLSMR library, absorbance (AID 841); details: Measles virus-infected cells, CPE protection, at 4 µM, hits give high values

SMILES	protection (pct of control)
COc1cccc(C2SCC(=O)N2c2cccc(C)c2)c1OC (stereo not given)	8.06%
CONc1nc2nonc2nc1NOC	8.78%
O=C(Nc1ccc2c(c1)OCCO2)C1CCCN(c2ncccn2)C1 (stereo not given)	7.15%
CN1CCN(S(=O)(=O)c2ccc(NC(=O)c3ccco3)cc2)CC1	12.2%
COc1ccc(NC(=O)c2sc(N3CCOCC3)nc2-c2ccccc2)c(OC)c1	7.3%
COc1ccc(CNC(=O)CN(Cc2ccc(Cl)cc2)S(C)(=O)=O)cc1	24.2%
Cc1ccc(S(=O)(=O)N2CCCC2C(=O)OCc2nc3sc(C)c(C)c3c(=O)[nH]2)cc1 (stereo not given)	4.09%
CSc1ccc(/C=C/C(=O)NC23CC4CC(CC(C4)C2)C3)cc1	2.59%
Cc1ccc(C(=O)NCC2CCCO2)o1 (stereo not given)	45.6% (active)
Cc1ccc(S(=O)(=O)Nc2nc(C)cc(N/N=C/c3ccc(O)cc3)n2)cc1	10.3%
O=C(NNc1ccccn1)c1ccc(Cl)nc1	3.74%
CS(=O)(=O)c1ccc2nc(NC(=O)CN3CCCCCC3)sc2c1	4.57%
CCOC(=O)c1sc(NC(=O)CSc2ncccn2)c(C#N)c1C	12.3%
Cc1cc(C)c(S(=O)(=O)c2ccccc2)c(OC(=O)c2c(F)cccc2Cl)n1	38.9% (active)
Cc1cc([N+](=O)[O-])c(-c2ccc(/C=N/n3cnnc3)o2)cc1Cl	33.8%
Cc1nc2cc(NC(=O)CSc3nc4c(C)cccc4cc3C#N)ccc2s1	7.78%
C=CCNC(=O)CSc1nc2sc(C)c(C)c2c(=O)[nH]1	1.51%
CCOC(=O)c1c(-c2cccc(C)c2)csc1NC(=O)c1c(-c2ccccc2)noc1C	54.7% (active)
O=C(OCC(O)C(O)COC(=O)c1ccccc1)c1ccccc1 (stereo not given)	37.5% (active)
NC(=O)CCC(NS(=O)(=O)c1ccc(Cl)cc1)C(=O)NCc1ccccc1Cl (stereo not given)	5.12%

SMILES	protection (pct of control)
Cc1ccc(-c2nc3c(cnn3-c3ccccc3)c(=O)o2)cc1	8.52%
Cc1ccc(-c2nc3ccccc3[nH]2)cc1NC(=O)c1sc2ccccc2c1Cl	80.8% (active)
CS(=O)(=O)c1ccc2nc(NC(=O)C3CCCCC3)sc2c1	38.1% (active)
Cc1cc(=O)n2nc(N3CCCC(C(=O)NCCC4=CCCCC4)C3)sc2n1 (stereo not given)	38.4% (active)
COC(=O)Cc1ccc(N(Cc2ccccc2F)S(=O)(=O)c2ccc(Br)cc2)cc1	18.5%
CCc1cc(C(=O)OC)c(NC(=O)CC2Sc3ccc(C(F)(F)F)cc3NC2=O)s1 (stereo not given)	11.3%
S=c1[nH]nc(-c2ccccc2)n1/N=C/c1c[nH]c2ccccc12	2.43%
CCCc1cc(-c2n[nH]c(=S)n2Cc2ccccc2)cs1	18%
COc1cc(C2C(N3C(=O)c4ccccc4C3=O)C(=O)N2c2ccc(C)c(C)c2)cc(OC)c1OC (stereo not given)	9.11%
Cn1cccc1C(=O)Nc1nccs1	0.78%
COc1ccc(S(=O)(=O)NC(C)C)cc1C(=O)NC1CCCCC1	6.76%
CN(CCCC(=O)Nc1nccs1)S(=O)(=O)c1ccc(Cl)cc1	15.3%
CCOC(=O)c1c(-c2ccc(C)cc2C)csc1NC(=O)CSc1nnnn1C	37% (active)
COC(=O)[C@H]1Cc2cnoc2C[C@]1(C)C(=O)O	8.42%
Cc1ccc(-c2nc(C)sc2CC(=O)OCC(=O)Nc2c(F)cccc2F)cc1	4.46%
COc1cc(/C=C/C(=O)OCC(=O)Nc2cccc(Oc3ccccc3)c2)ccc1O	11.5%
COCCOC(=O)c1c(C)oc2cc(Br)c(OCC(N)=O)cc12	16.4%
COc1cc(/C=C(/NC(=O)c2ccc(Cl)cc2Cl)C(=O)O)cc(OC)c1OC	8.92%
C=CCN(c1ccc(C(=O)Nc2cc(C)cc(C)c2)cc1)S(C)(=O)=O	12.6%
CCNc1ccc(C(=O)OCC(=O)N2c3ccccc3NC(=O)C2(C)C)cc1[N+](=O)[O-]	5.03%

SMILES	protection (pct of control)
COc1cc(C)c(C(C)C)cc1S(=O)(=O)n1ccnc1	24.3%
CN1CCN(S(=O)(=O)c2ccc(NC(=S)NC(=O)C3CC3)cc2)CC1	7.47%
CN(c1ccccc1)S(=O)(=O)c1cccc(NC(=O)Cc2c(F)cccc2Cl)c1	5.27%
O=C(Nc1ccn(Cc2ccc(F)cc2)n1)c1ccncc1	61.8% (active)
COc1ccc(CN2C(=O)CC(Cc3ccc(C)cc3)C2=O)cc1OC (stereo not given)	7.23%
CCOCCCNC(=O)C(NC(=O)c1ccc(=O)[nH]c1)c1ccc(Cl)cc1 (stereo not given)	30.2% (active)
Cc1ccccc1C(OCCN(C)C)C1CCCCC1 (stereo not given)	53.1% (active)
Cc1ccc(NC(=O)CSCC(=O)NC2CCCCC2)cc1	36.4%
O=C(/C=C/c1ccc2c(c1)OCO2)NCc1ccc(F)cc1	5.86%
COc1cc(/C=C/C(=O)N2c3ccccc3Sc3ccc(C(F)(F)F)cc32)cc(OC)c1OC	2.04%
O=C(/C=C/c1cnc2ccccc2n1)NC1CCCCCC1	9.7%
Cc1cc([N+](=O)[O-])nn1CC(=O)Nc1ccc(Cc2ccncc2)cc1	3.88%
Cc1ccc2nc(SCc3cn4c(C)cc(C)nc4n3)[nH]c2c1	15.7%
CCN(CC)S(=O)(=O)c1cc([N+](=O)[O-])ccc1N=Nc1c(O)n(C)c2ccccc12	4.65%
Cc1ccc(C)c(NC(=O)CSc2nnc(Cc3cccn3C)n2-c2ccc(F)cc2)c1	21.3%
CCOC(=O)N1CCN(CC(=O)c2c(C)[nH]c3ccccc23)CC1	5.34%
Cc1c(C(=O)NCCN2C(=O)S/C(=C\c3cccs3)C2=O)cccc1[N+](=O)[O-]	19.9%
COc1ccc(NC(=O)COC(=O)c2ccc(NS(=O)(=O)/C=C/c3ccccc3)cc2)cc1	6.22%
COc1cc(/C=N\NC(=O)c2nonc2N)c(OC)cc1Br	4.84%
COc1cc(C2CC(=O)c3cnc(NC(C)=O)nc3C2)cc(OC)c1OC (stereo not given)	62.5% (active)
